Results as given in PubChem BioAssay (NCATS).
Where “and” joins values, the source holds several entries; their conditions need not be identical. Equal entries are not always repeated. Results filed as inconclusive are left out. Entries that show only a call come without a potency. Some structures have more than one record in an assay (separate samples or runs), and their calls can disagree. Calls of active or inactive are those of the source. Calls come from the whole dose curve; as a rule, active = well fitted inhibition curve with a large enough effect; inconclusive = small, poorly fitted or top-dose-only effect; inactive = flat fitted curve, though single readings scatter.

These molecules were tested on HaCat (assay: Cytotoxic Profiling of Annotated Libraries Using Quantitative High-Throughput Screening (AID 1296008; note: nearly all actives have a fitted effect of over 60% in size)). Conditions: Five cell lines viability, CellTiter-Glo ATP luminescence, 48-72 h; max response: stronger effect = lower value.
Method in brief: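 Cytotoxicity was measured as CellTiter-Glo ATP luminescence, read after 10 min at room temperature. Compound treatment of the cells lasted 48 or 72 hr at 37 degrees Celsius in a qHTS format.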
Potency is the fitted concentration of half-maximal effect.

Row | Compound | max response | outcome | Potency
1 | CC(C)c1ccc2oc3nc(N)c(C(=O)O)cc3c(=O)c2c1 | -17.6% (inactive) | inactive | 
2 | c1cnc2cc3c(cc2n1)C1CNCC3C1 | 2.53% (inactive) | inactive | 
3 | Nc1nc(OCc2ccccc2)c2[nH]cnc2n1 |  | inactive | 
4 | C[C@@H](N)C1CCC(C(=O)Nc2ccncc2)CC1 (some centres not stated) |  | inactive | 
5 | CCN(CC)CCOc1ccc(Cc2ccccc2)cc1 | -17.2% (inactive) | inactive | 
6 | O=C(NCCO[N+](=O)[O-])c1cccnc1 | 4.19% (inactive) | inactive | 
7 | Oc1ccc(OCc2ccccc2)cc1 | -14% (inactive) and -4.74% (inactive) |  | 
8 | Cc1nc(Nc2ncc(C(=O)Nc3c(C)cccc3Cl)s2)cc(N2CCN(CCO)CC2)n1 |  |  | 944 nM (active)
9 | Cc1ccc(C(=O)c2cc(O)c(O)c([N+](=O)[O-])c2)cc1 | -18.7% (inactive) | inactive | 
10 | CC1(C)NC(=O)N(c2ccc([N+](=O)[O-])c(C(F)(F)F)c2)C1=O | -0.412% (inactive) | inactive | 
11 | Cc1cc(=O)c2c(O)c3c(O)cc(=O)c4c3c3c(cc(O)c1c23)C(C)(C)C=4O |  | inactive | 1300 nM (active)
12 | CNC[C@@H](O)[C@@H](O)[C@H](O)[C@H](O)CO |  | inactive | 
13 | c1ccc2[nH]c(-c3cscn3)nc2c1 | -3.12% (inactive) | inactive | 
14 | Nc1ccc(S(N)(=O)=O)cc1 |  | inactive | 
15 | CCOC(=O)c1c(C)n(C)c2ccc(O)cc12 | 4.97% (inactive) | inactive | 
16 | Nc1ncn([C@H]2C[C@H](O)[C@@H](CO)O2)c(=O)n1 |  | inactive | 
17 | OC(CN1CCN(c2cccc(Cl)c2)CC1)C(c1ccccc1)c1ccccc1 (configuration not stated) | -65.8% (inactive) and -1.92% (inactive) |  | 
18 | Cc1c(OCC(F)(F)F)ccnc1CS(=O)c1nc2ccccc2[nH]1 (configuration not stated) |  | inactive | 
19 | O=C(NOCC1CC1)c1ccc(F)c(F)c1Nc1ccc(I)cc1Cl | -17.9% (inactive) |  | 26600 nM (active)

Row | Compound | max response | outcome | Potency
20 | CC(C)[C@H](N)C(=O)OCCOCn1cnc2c(=O)[nH]c(N)nc21 |  | inactive | 
21 | O=C(O)c1cccnc1Nc1cccc(C(F)(F)F)c1 | 1.64% (inactive) | inactive | 
22 | NC(=O)Cc1cccc(C(=O)c2ccccc2)c1N | -6.4% (inactive) | inactive | 
23 | Cc1ccc(NC(=O)c2ccc(CN3CCN(C)CC3)cc2)cc1Nc1nccc(-c2cccnc2)n1 |  | inactive | 
24 | Cc1cc(=O)oc2cc(O)ccc12 | 1.05% (inactive) and -3.2% (inactive) |  | 
25 | COc1ccccc1N1CCN(CCN(C(=O)C2CCCCC2)c2ccccn2)CC1 | 1.26% (inactive) and -29.9% (inactive) |  | 
26 | N[C@@H](Cc1cc(I)c(Oc2cc(I)c(O)c(I)c2)c(I)c1)C(=O)O | -2.11% (inactive) | inactive | 
27 | Cc1nccn1CC1CCc2c(c3ccccc3n2C)C1=O (configuration not stated) | -3.6% (inactive) and 4.03% (inactive) | inactive | 
28 | CN1CCC(=C2c3ccccc3CCc3sccc32)CC1 |  | inactive | 
29 | CCC(C)(Oc1ccc(C2(c3ccc(OC(C)(CC)C(=O)O)cc3)CCCCC2)cc1)C(=O)O (configuration not stated) |  | inactive | 
30 | Cc1ccc(Nc2nccc(N(C)c3ccc4c(C)n(C)nc4c3)n2)cc1S(N)(=O)=O | -13.5% (inactive) and -50.9% (inactive) | inactive | 
31 | CC(S)C(=O)NCC(=O)O (configuration not stated) | -2.01% (inactive) | inactive | 
32 | C[C@H](Cn1cnc2c(N)ncnc21)OCP(=O)(O)O |  | inactive | 
33 | COCCCOc1ccnc(CS(=O)c2nc3ccccc3[nH]2)c1C (configuration not stated) | -2% (inactive) | inactive; activator | 
34 | CCOc1cc(CC(=O)N[C@@H](CC(C)C)c2ccccc2N2CCCCC2)ccc1C(=O)O |  | inactive | 
35 | CCCCc1ccc2nc(NC(=O)OC)[nH]c2c1 | 3.13% (inactive) | inactive | 
36 | CNC[C@H](O)c1ccc(O)c(O)c1 | -1.14% (inactive) and -13.4% (inactive) |  | 
37 | CC1Cc2ccccc2N1NC(=O)c1ccc(Cl)c(S(N)(=O)=O)c1 (configuration not stated) | -11.1% (inactive) | inactive | 
38 | COc1cc2c(cc1OC)C1CC(=O)C(CC(C)C)CN1CC2 (configuration not stated) |  | inactive | 
